Laboratory results taken from PubChem BioAssay (NCATS).
Inconclusive results are not listed. Active and inactive are the calls of the source. Calls follow the shape of the dose curve; as a rule, active = well fitted inhibition curve with a large enough effect; inconclusive = small, poorly fitted or top-dose-only effect; inactive = flat fitted curve, though single readings scatter.

Assays:
HaCat [1] = assay: Cytotoxic Profiling of Annotated Libraries Using Quantitative High-Throughput Screening (AID 1296008); settings: Five cell lines viability, CellTiter-Glo ATP luminescence, 48-72 h; max response: active compounds read low; also: potency is read from the fitted curve at half-maximal effect; as to max response: % is scaled to controls: 0 for no effect and ±100 for the full control effect
Method in brief: (§1)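 Compounds were pin-transferred onto cells and incubated 48 or 72 hr at 37 degree Celsius, 95% humidity. CellTiter-Glo was added, plates sat 10 min at room temperature, then ATP-coupled luminescence was imaged as the viability read-out.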

KB-3-1 = assay: as above; settings: Five cell lines viability, CellTiter-Glo ATP luminescence, 48-72 h; max response: active compounds read low
Method in brief: as §1

NIH3T3 = assay: as above; settings: Five cell lines viability, CellTiter-Glo ATP luminescence, 48-72 h; max response: active compounds read low
Method in brief: as §1

HACAT [2] = assay: qHTS assay to identify novel small-molecules to repurpose for Merkel cell carcinoma treatment (AID 1296009); settings: MCC and control cell lines, CellTiter-Glo viability, 72 h; at 44.8 µM (top of the series) unless noted
Method in brief: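 Cells exposed to NPC (8-point) and MIPE (11-point) compound dilutions for 72 hr at 37 degree celsius; viability read by CellTiter-Glo luminescence, normalized to no-cell and DMSO in-plate controls.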
Also: nearly all actives have a fitted effect of over 60% in size.

O=C(NCc1cccs1)c1cc2nc(-c3ccco3)cc(C(F)(F)Cl)n2n1
inactive: outcome (HaCat [1]) | max response (KB-3-1) 3.07% | max response (NIH3T3) -24.5% | outcome (HACAT [2])

CCOc1ccc(S(=O)(=O)N2CCCCCC2)c2ccccc12
inactive: outcome (HaCat [1]) | max response (KB-3-1) -18.9% | outcome (NIH3T3) | outcome (HACAT [2])

O=C(NCc1ccccc1)c1ccc2c(=O)n(-c3cccc(C(F)(F)F)c3)c(=S)[nH]c2c1
inactive: max response (HaCat [1]) -51.3% | max response (KB-3-1) -9.36% | max response (NIH3T3) -30.9%

C=CC(=O)N1CCCN(c2cc(NCCC(=O)O)nc(-c3ccccn3)n2)CC1
inactive: outcome (HaCat [1]) | max response (KB-3-1) -3.55% | max response (NIH3T3) -29.3% | outcome (HACAT [2])

C=C1/C(=C/C=C2\CCC[C@@]3(C)C2CCC3[C@H](C)/C=C/[C@@H](O)C2CC2)C[C@@H](O)C[C@@H]1O (some centres undefined)
inactive: max response (HaCat [1]) -20.3% | max response (KB-3-1) -9.38% | max response (NIH3T3) -32.1%

C=C1C(=O)O[C@@H]2C=C(COC(C)=O)CC/C=C(\CO)CC[C@@H]12
inactive: outcome (HaCat [1]) | max response (KB-3-1) 7.74% | max response (NIH3T3) -6.09% | outcome (HACAT [2])

C=C1C(=O)OC2C1CCC1(C)C(O)CC=C(C)C21 (centres undefined)
inactive: outcome (HaCat [1]) | max response (KB-3-1) 0.514% | outcome (NIH3T3) | outcome (HACAT [2])

C/C=C(\C)[C@@H]1C(C)=C[C@@H]2[C@H]([C@@H]1/C=C/C=C/C(=O)O)[C@@H](C)CC[C@@H]2O
active: Potency (KB-3-1) 8.05 µM
inactive: outcome (HaCat [1]) | outcome (HACAT [2])

C=C1C(=O)OC2C1CCC1(C)C(O)CCC(=C)C21 (centres undefined)
inactive: outcome (HaCat [1]) | max response (KB-3-1) 7.7% | max response (NIH3T3) -19.9% | outcome (HACAT [2])

O=c1[nH]c([C@@H]2CCCN2)nc2c1oc1ccc(Cl)cc12
active: Potency (HaCat [1]) 1.46 µM
inactive: max response (KB-3-1) -19.5% | max response (NIH3T3) -23.2%

Fc1ccc(-c2cncc(CN3CCN(c4cccc5c4OCCO5)CC3)c2)cc1
inactive: outcome (HaCat [1]) | max response (KB-3-1) -10.8% | max response (NIH3T3) -12.4% | outcome (HACAT [2])

CCNc1nc(Nc2cc(F)c(C(=O)N3CCOCC3)cc2OC)ncc1C(F)(F)F
inactive: max response (HaCat [1]) 1.43% | max response (KB-3-1) -21.3% | max response (NIH3T3) -2.73%

O=C(C1CCCCC1)N(CCN1CCN(c2ccccc2O)CC1)c1ccccn1
inactive: outcome (HaCat [1]) | max response (KB-3-1) -15.9% | outcome (HACAT [2])

CN1CCN(C(=O)CN[C@@H]2C[C@H]2c2ccc(OCc3ccccc3)cc2)CC1
inactive: max response (HaCat [1]) -3.34% | max response (KB-3-1) -22.7% | max response (NIH3T3) -9.45%

CC(=O)O[C@@H]1C2=C(O)C(=O)[C@](C)(OC(C)=O)C(=O)C2=CO[C@@]12O[C@@H](C)CC[C@H]2OC(C)=O
inactive: outcome (HaCat [1]) | outcome (KB-3-1) | max response (NIH3T3) -10.7% | outcome (HACAT [2]) inactive [at 17.4 µM]

CC1(C)CC[C@]2(C(=O)O[C@@H]3O[C@H](CO)[C@@H](O)[C@H](O)[C@H]3O)CC[C@]3(C)C(=CCC4[C@@]5(C)CC[C@H](O[C@@H]6O[C@H](C(=O)O)[C@H](O)[C@H](O)[C@H]6O)C(C)(C)C5CC[C@]43C)[C@@H]2C1 (some centres undefined)
inactive: outcome (HaCat [1]) | outcome (KB-3-1) | max response (NIH3T3) -2.05% | outcome (HACAT [2]) inactive [at 17.4 µM]

COc1ccc(-n2c(SCCCN3C(=O)c4cccc5cccc(c45)C3=O)nnc2-c2ccncc2)cc1
inactive: outcome (HaCat [1]) | max response (KB-3-1) -1.97% | max response (NIH3T3) -2.58% | outcome (HACAT [2])

COc1ccc(-c2csc(NC(=O)[C@H]3CCCCN3S(=O)(=O)c3ccc(C)cc3)n2)cc1
inactive: outcome (HaCat [1]) | max response (KB-3-1) -25.1% | outcome (HACAT [2])

C=C1C(=O)O[C@@H]2C[C@H](C)C3=CC(=O)[C@H](O)[C@@]3(C)C[C@H]12
inactive: max response (HaCat [1]) 1.47% | max response (KB-3-1) 7.17% | max response (NIH3T3) -23.3%

CC(=O)OC1C(O)CC2(C)C(CCC3(C)C2CC=C2C4C5(CCC(CO[C@@H]6O[C@H](CO)[C@@H](O)[C@H](O)[C@H]6O)(OC5=O)C4(C)O)C(O)CC23C)C1(C)C (some centres undefined)
inactive: max response (HaCat [1]) -8.16% | outcome (KB-3-1) | max response (NIH3T3) 2.97%

CC(CCC1(O)OC2CC3C4CC=C5C[C@@H](O[C@@H]6O[C@H](CO)[C@@H](O[C@@H]7O[C@@H](C)[C@H](O)[C@@H](O)[C@H]7O)[C@H](O)[C@H]6O[C@@H]6O[C@@H](C)[C@H](O)[C@@H](O)[C@H]6O)CC[C@]5(C)C4CC[C@]3(C)[C@@]2(O)[C@@H]1C)CO[C@@H]1O[C@H](CO)[C@@H](O)[C@H](O)[C@H]1O (some centres undefined)
inactive: outcome (HaCat [1]) | outcome (KB-3-1) | max response (NIH3T3) 4.51% | outcome (HACAT [2]) inactive [at 9.27 µM]
